PubChem BioAssay (NCI)
This is part of a sample that, as a whole, favours compounds with a hit. Of some 83,000 tested, about 20% had one in any assay.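 Activity criterion: percent growth below 10, measured after cells in 96-well plates were exposed to a single compound concentration for 48 hours.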 The source made the active and inactive calls.

Experiments:
Test in all cases: NCI-60 one-dose screen, 48 h (100 = growth as untreated, 0 = no growth, -100 = all killed)
Conditions in all cases: 10 µM unless noted
NCI-H23 lung = system: NCI-H23 lung
NCI-H226 lung = system: NCI-H226 lung
NCI-H322M lung = system: NCI-H322M lung
HOP-62 NSCLC = system: HOP-62 NSCLC
NCI-H460 lung = system: NCI-H460 lung
HOP-92 NSCLC = system: HOP-92 NSCLC
NCI-H522 lung = system: NCI-H522 lung
A549/ATCC NSCLC = system: A549/ATCC NSCLC
786-0 renal = system: 786-0 renal

Measured: growth

CCOc1cccnc1/C=N/NC(N)=S
inactive: NCI-H23 lung 73.8% | NCI-H226 lung 53.9% | HOP-62 NSCLC 64.9% | NCI-H460 lung 19.9% | HOP-92 NSCLC 46.5% | NCI-H522 lung 79.1% | A549/ATCC NSCLC 48% | 786-0 renal 51.6%
active: NCI-H322M lung 6.61%

CC1(C)C(=O)/C(=C\c2cccnc2)C[C@]2(C)[C@H]3CC=C4[C@@H]5C[C@@](C)(C(=O)O)CC[C@]5(C)CC[C@@]4(C)[C@]3(C)CC[C@@H]12
inactive: NCI-H23 lung 102% | NCI-H226 lung 92.9% | NCI-H322M lung 93.1% | HOP-62 NSCLC 96.6% | NCI-H460 lung 101% | HOP-92 NSCLC 88.9% | NCI-H522 lung 87.1% | A549/ATCC NSCLC 78.8% | 786-0 renal 101%

O=C1CSC(c2ccc(O)cc2)N1c1nnc(Cn2cnnc2)o1 (configuration not stated)
inactive: NCI-H23 lung 100% | NCI-H226 lung 98.6% | NCI-H322M lung 95.8% | HOP-62 NSCLC 99.8% | NCI-H460 lung 115% | HOP-92 NSCLC 71.9% | NCI-H522 lung 99.1% | A549/ATCC NSCLC 90.3% | 786-0 renal 94.1%

NC(=O)c1c(NC(=O)c2ccc(C(F)(F)F)cc2Cl)sc2c1CCC(=O)C2
inactive: NCI-H322M lung 14% | 786-0 renal 17.1%
active: NCI-H23 lung -7.98% | NCI-H226 lung -22.6% | HOP-62 NSCLC 1.14% | NCI-H460 lung 0.92% | HOP-92 NSCLC -61.7% | NCI-H522 lung -25.6% | A549/ATCC NSCLC 9.42%

COC(=O)/C(=C\c1ccc(OC)cc1)C(=O)N1c2ccccc2Sc2ccccc21
inactive: NCI-H23 lung 72.7% | NCI-H226 lung 75.1% | NCI-H322M lung 83% | HOP-62 NSCLC 64% | NCI-H460 lung 96.7% | HOP-92 NSCLC 38.7% | A549/ATCC NSCLC 56.2% | 786-0 renal 70.5%
active: NCI-H522 lung 2.63%

CC(C)n1nc(C#Cc2cccc3cc(-c4cccc(C(F)(F)F)c4)ncc23)c2c(N)ncnc21
inactive: NCI-H23 lung 78.6% | NCI-H226 lung 48.2% | NCI-H322M lung 94.8% | HOP-62 NSCLC 59.7% | NCI-H460 lung 48.9% | HOP-92 NSCLC 78% | NCI-H522 lung 43.7% | A549/ATCC NSCLC 44.4% | 786-0 renal 89%

CCNCCNc1cc(-c2ccc(C#N)cc2)c(C#N)c2nc3ccccc3n12
inactive: NCI-H23 lung 47.5% | NCI-H226 lung 81.1% | NCI-H322M lung 33.6% | HOP-62 NSCLC 56.6% | HOP-92 NSCLC 63.3% | NCI-H522 lung 31.8% | 786-0 renal 28%
active: NCI-H460 lung -28.1% | A549/ATCC NSCLC 2.81%

C[C@H]1[C@H](C)CC[C@]2(C(=O)N3CCN(C)CC3)CC[C@]3(C)C(=CC[C@@H]4[C@@]5(C)C/C(=C/c6cccnc6)C(=O)C(C)(C)[C@@H]5CC[C@]43C)[C@H]12
active: NCI-H23 lung -51.2% | NCI-H226 lung -57.2% | NCI-H322M lung -52.8% | HOP-62 NSCLC -95.9% | NCI-H460 lung -65.1% | HOP-92 NSCLC -81.7% | NCI-H522 lung -79.3% | A549/ATCC NSCLC -73.7% | 786-0 renal -85%

O=C1Nc2ccccc2/C1=N/N=C/c1ccc(OC2OC(CO)C(O)C(O)C2O)cc1 (configuration not stated)
inactive: NCI-H23 lung 102% | NCI-H226 lung 104% | NCI-H322M lung 105% | HOP-62 NSCLC 103% | NCI-H460 lung 111% | HOP-92 NSCLC 111% | NCI-H522 lung 95% | A549/ATCC NSCLC 102% | 786-0 renal 109%

CC(C)OC(=O)OCOP(=O)(OCOC(=O)OC(C)C)C1CCCN(O)C1=O (configuration not stated)
inactive: NCI-H23 lung 69.6% | NCI-H226 lung 56.1% | NCI-H322M lung 32.8% | HOP-62 NSCLC 13.3% | NCI-H460 lung 17% | HOP-92 NSCLC 41.7% | A549/ATCC NSCLC 22.1% | 786-0 renal 17.6%
active: NCI-H522 lung -6.81%

CC(c1ccc(-n2cccn2)cc1)c1cnc(N2CCc3ccc(C(N)=O)cc3C2)s1 (configuration not stated)
inactive: NCI-H23 lung 59% | NCI-H226 lung 43.6% | NCI-H322M lung 86.8% | HOP-62 NSCLC 82.2% | NCI-H460 lung 74.5% | HOP-92 NSCLC 71% | NCI-H522 lung 41% | A549/ATCC NSCLC 65.8% | 786-0 renal 65.8%

Cc1cc(C(c2ccccc2)c2ccccc2)ccc1NS(=O)(=O)c1ccccc1
inactive: NCI-H23 lung 86.2% | NCI-H226 lung 102% | NCI-H322M lung 119% | HOP-62 NSCLC 110% | NCI-H460 lung 93.2% | HOP-92 NSCLC 95.8% | NCI-H522 lung 83.7% | A549/ATCC NSCLC 87.9% | 786-0 renal 102%

Cc1cc(NS(=O)(=O)c2ccccc2)c(OS(=O)(=O)c2ccccc2)cc1C
inactive: NCI-H23 lung 98.6% | NCI-H226 lung 101% | NCI-H322M lung 110% | HOP-62 NSCLC 105% | NCI-H460 lung 106% | HOP-92 NSCLC 88.1% | NCI-H522 lung 97.4% | A549/ATCC NSCLC 104% | 786-0 renal 112%

O=C(Oc1ccc[nH]c1=O)c1cc([N+](=O)[O-])cc([N+](=O)[O-])c1
inactive: NCI-H23 lung 114% | NCI-H226 lung 104% | NCI-H322M lung 98.6% | HOP-62 NSCLC 97.2% | NCI-H460 lung 111% | HOP-92 NSCLC 146% | NCI-H522 lung 116% | A549/ATCC NSCLC 77.3% | 786-0 renal 101%

CCn1c(Sc2nnc(NC(=O)CCN3CCCC3)s2)nc2c1c(=O)n(C)c(=O)n2C
inactive: NCI-H23 lung 106% | NCI-H226 lung 103% | NCI-H322M lung 105% | HOP-62 NSCLC 103% | NCI-H460 lung 112% | HOP-92 NSCLC 107% | NCI-H522 lung 86.8% | A549/ATCC NSCLC 99.3% | 786-0 renal 106%

N#Cc1c(-c2ccccc2)nc(SCC2CO2)nc1N1CCOCC1 (configuration not stated)
inactive: NCI-H23 lung 71.4% | NCI-H226 lung 75% | NCI-H322M lung 65.8% | HOP-62 NSCLC 54.3% | NCI-H460 lung 67.6% | HOP-92 NSCLC 18.3% | NCI-H522 lung 57.9% | A549/ATCC NSCLC 83.8% | 786-0 renal 65.5%

O=C(O)CC1Sc2ccccc2NC1=O (configuration not stated)
inactive: NCI-H23 lung 89.1% | NCI-H226 lung 95.2% | NCI-H322M lung 104% | HOP-62 NSCLC 96.3% | NCI-H460 lung 195% | HOP-92 NSCLC 73.1% | NCI-H522 lung 81% | A549/ATCC NSCLC 106% | 786-0 renal 108%

COc1cc2cc(Oc3ccc(NC(=O)Nc4cc(C(F)(F)F)cc(C(F)(F)F)c4)cc3)c(C)nc2cc1OCCN1CCCCC1
inactive: NCI-H226 lung 22.1% | HOP-92 NSCLC 42.2%
active: NCI-H23 lung -73.3% | NCI-H322M lung -87.1% | HOP-62 NSCLC -50% | NCI-H460 lung -78% | NCI-H522 lung -53% | A549/ATCC NSCLC -64.9% | 786-0 renal -83.6%
